Our source for the larval motility values is the supplement of paper PMC8540655.

SMILES strings stand for the structures. Values without a mark were called inactive.

The subject of the experiment is Aedes aegypti larvae. The experiment is described as follows: larval motility relative to same well at 0 h (fraction); higher = more motile (less active compound), active = 0.4 or less. As to conditions: 10 µM; 2 h. The method, boiled down: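 Aedes aegypti larvae, hatched in pond salt solution with yeast at 25 °C and collected after 18–24 h, were dispensed at about 10 per well (100 µL) in 96-well plates. Compounds were tested at 10 µM, 1% v/v DMSO, with solvent and larvicide control wells on each plate. INVAPP movies (200 frames, 100 ms intervals) were recorded at 0, 2 and 24 h. Relative motility is each well's score divided by its 0 h score, median of three independent larval batches.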
On to `O=C(CP(=O)(O)O)NCCc1cccc(Oc2ccccc2)c1`, for which the larval motility was 2.12.

As to `CC1=C(/C=C/C(C)=C/C=C/C(C)=C/C(=O)Nc2ccc(O)cc2)C(C)(C)CCC1`, the larval motility is 0.95.

Regarding `COC(=O)Nc1nc2cc(Sc3ccccc3)ccc2[nH]1`, the larval motility was 0.997.

On to `Clc1ccc(COC(Cn2ccnc2)c2ccc(Cl)cc2Cl)c(Cl)c1` (stereo not given), for which the larval motility was 0.499.

For `O=C(N[C@H](CCS)C(=O)N[C@H](Cc1ccccc1)C(=O)O)c1cc2ccccc2[nH]1`, the larval motility is 1.47.

Take `Fc1cccc(Cl)c1C1CC(c2ccc(Cl)cc2)Nc2nnnn21` (stereo not given): the larval motility is 1.01.

As for `COc1cc(NS(=O)(=O)c2ccc(C)cc2)c2ncccc2c1`, the larval motility is 0.89.

Regarding `O=S(=O)(Nc1cccc2cccnc12)c1ccccc1`, the larval motility is 0.587.

As to `CCc1ccc(C2CC(C(F)(F)F)n3ncc(C(=O)NCc4ccc(OC)cc4)c3N2)cc1` (stereo not given), the larval motility was 0.923.

For `NC[C@H]1O[C@H](O[C@H]2[C@H](O)[C@@H](O[C@H]3O[C@H](CO)[C@@H](O)[C@H](N)[C@H]3O)[C@H](N)C[C@@H]2N)[C@H](N)C[C@@H]1O`, the larval motility is 0.727.

On to `CC(C)Cn1c(=O)n(C)c(=O)c2c(-c3cncn3C)n(Cc3cccc4ccccc34)nc21`, for which the larval motility was 0.612.

`Fc1ccc(-c2nc(-c3c[nH]c4ccc(Br)cc34)[nH]c2-c2ccc(F)cc2)cc1`: the larval motility was 0.737.

As to `NCc1ccc(S(N)(=O)=O)cc1`, the larval motility was 0.675.

Turning to `O=C1CCC(N2C(=O)c3ccccc3C2=O)C(=O)N1` (stereo not given), the larval motility was 1.17.

On to `Cc1ncc([N+](=O)[O-])n1CC(O)CN1CCOCC1` (stereo not given), for which the larval motility was 1.3.

`O[C@@](Cn1cnnn1)(c1ccc(F)cc1F)C(F)(F)c1ccc(-c2ccc(OCC(F)(F)F)cc2)cn1`: the larval motility is 0.718.

Turning to `CCN(CC)CCCC(C)Nc1ccnc2cc(Cl)ccc12` (stereo not given), the larval motility was 0.715.

Regarding `CCc1cc(CCC(=O)Nc2ccccc2O)c(=O)[nH]c1C`, the larval motility was 0.689.

Take `COc1ccc(SCC(=O)N2c3ccccc3Sc3ccccc32)cc1`: the larval motility was 0.631.

Turning to `O=C(NC(=O)N1CCCc2ccccc21)c1ccc(Cl)cc1Cl`, the larval motility was 0.529.

In the case of `CC(=O)N1c2ccccc2NC2=C(C(=O)CC(C)(C)C2)C1c1ccc(OCc2ccccc2)cc1` (stereo not given), the larval motility was 1.49.

Consider `COc1ccc(NC(=O)c2cc3ccccn3n2)cc1`, for which the larval motility is 0.48.

In the case of `C=CCN(C(=O)OCc1ccc([N+](=O)[O-])cc1)C1CCN(CC[C@](C)(CN(C)S(=O)(=O)c2ccccc2)c2ccccc2)CC1`, the larval motility was 0.847.

Regarding `COc1ccc(C)cc1NC(=O)c1ccc(S(=O)(=O)N2CCCCC2)cc1`, the larval motility is 1.12.

For `CC(C)(C)c1ccc(C(Cn2cccc(C(F)(F)F)c2=O)NC2Cc3ccccc3C2)cc1` (stereo not given), the larval motility was 0.686.

With `O=C(Nc1ccc(N2CCN(C(=O)c3ccccc3)CC2)cc1)c1ccc2c(c1)OCO2`, the larval motility was 0.946.

In the case of `Nc1nnc(-c2ccc(Cl)cc2)s1`, the larval motility is 0.916.

For the compound `O=C(NC(=O)N1CCCc2ccccc21)c1cccc(Cl)c1`, the larval motility was 0.838.

In the case of `CC(Oc1ccc(Cl)cc1Cl)C(=O)NCc1ccc2c(c1)OCO2` (stereo not given), the larval motility is 0.508.

`CC(C)c1cc2c(cc1S(=O)(=O)O)[C@@]1(C)CCC[C@@](C)(C(=O)O)[C@@H]1CC2`: the larval motility is 0.784.

Turning to `O=C(Nc1ccc(F)cc1)c1nn(-c2ccccc2)c(=O)cc1Cl`, the larval motility is 1.14.

On to `CCc1cc(O)c(Oc2ccc(C(N)=O)cc2F)cc1F`, for which the larval motility was 0.539.

For `CC(C)Oc1ccc(-n2cnc3cc(/C=C\c4ccc(C(C)(C)O)cc4)ccc32)cc1`, the larval motility is 0.656.

Take `CCN(CC)CCn1c(=N)n(CC(O)COc2ccc(Cl)cc2Cl)c2ccccc21` (stereo not given): the larval motility is 0.783.

On to `Cc1c(F)cccc1NC(=O)Nc1ccc(Cl)c(S(=O)(=O)[C@H]2CCCNC2)c1O`, for which the larval motility was 0.645.

As to `C/C(=N\NC(=O)C1CC1c1ccccc1)c1ccc(NC(=O)c2ccco2)cc1` (stereo not given), the larval motility is 0.804.

Regarding `CC(N)C12CC3CC(CC(C3)C1)C2` (stereo not given), the larval motility was 1.14.

As for `O=C(/C(=C/c1ccc(Cl)cc1Cl)n1ccnc1)c1ccc(Cl)cc1`, the larval motility is 0.446.

Regarding `O=C(O)c1sccc1S(=O)(=O)n1ccc2cc(Br)ccc21`, the larval motility is 0.657.

For `Nc1nc(O)ncc1F`, the larval motility was 0.641.
